BoNT F protease: inhibitors of Botulinum neurotoxin F light chain protease | Multiplex microsphere protease cleavage assay, flow cytometry | inhibition, % at 10 µM | hit rate 0.22% among 360,000 | AID 588497; in the data active = inhibition above about 35%, passing the limit was not always enough; inconclusive = no clear call, values can overlap the other calls
Anthrax LF prot: blocks Bacillus anthracis lethal factor protease | multiplex microsphere protease cleavage assay, LF | inhibition, % at 10 µM | hit rate 0.12% among 360,000 | AID 588501; in the data active = inhibition above about 30%; inconclusive = no clear call, values can overlap the other calls
Autofluor counter: counter-screen for toxin protease inhibitors: compound fluorescence | compound autofluorescence counterscreen, microsphere flow cytometry; active compounds read high | fluorescence intensity (concentration not given with the values) | hit rate 3.1% among 360,000 | AID 624483; in the data active = fluorescence intensity above about 16000; inconclusive = no clear call, values can overlap the other calls
MazEF act: activators of E. coli MazEF toxin-antitoxin RNase. P0AE70. FAM/BHQ RNA-DNA oligo cleavage fluorescence, 5 h. activation, % at 20 µM. hit rate 0.32% among 350,000; in the data active = activation above about 50%
BoNT A protease: blocks Botulinum neurotoxin A light chain protease; inhibition, % at 10 µM; hit rate 0.17% among 360,000; multiplex microsphere protease substrate cleavage, flow cytometry; in the data active = inhibition above about 30%; inconclusive = no clear call, values can overlap the other calls
BoNTA LC inh 1: blocks botulinum neurotoxin A light chain protease. shares compounds with BoNT F protease. multiplex microsphere protease assay, flow cytometry. inhibition, % at 10 µM. hit rate 3% among 720. AID 602139; in the data active = inhibition above about 32%
BoNTF LC inh 1: BoNT/F light chain protease inhibition. 720 tested, under 10 active. shares compounds with BoNT F protease. inhibition, % at 10 µM. AID 602140. multiplex microsphere protease cleavage assay, flow cytometry
LF protease CP1: blocks anthrax lethal factor protease | 720 tested, under 10 active | inhibition, % at 10 µM | shares compounds with BoNT F protease | multiplex microsphere protease cleavage assay, LF
Large screens that a line does not name were inactive (follow-up assays come after a bar, where shown). Sampled rows, rich in hits. Any-hit rate of the full collection: about 3.7%. Unless noted, the rule behind the calls is not given here.

Cc1ccccc1NC(=O)CN(c1ccc(F)cc1)S(C)(=O)=O	BoNT F protease 42 | BoNTA LC inh 1 inactive | BoNTF LC inh 1 inactive | LF protease CP1 inactive
COc1ccccc1CN1CCNC(=O)C1CC(=O)NCc1c(C)n[nH]c1C (centres undefined)	BoNT F protease 41.1 | BoNTA LC inh 1 inactive | BoNTF LC inh 1 inactive | LF protease CP1 inactive
COc1ccc(CC(=O)NCc2ccc3c(c2)cc(C)n3C)cc1OC	BoNT A protease 51 | BoNTA LC inh 1 inactive | BoNTF LC inh 1 inactive | LF protease CP1 inactive
O=C(O)C1Nc2ccc(Br)cc2C2C=CCC12 (centres undefined)	none (no result: BoNT F protease, Anthrax LF prot, Autofluor counter, BoNT A protease)
Cn1c(=O)n(CC(=O)N2CCC3(CC2)OCCO3)c(=O)c2ccccc21	none
COc1cc(OC)cc(C(=O)NCc2ccc3c(c2)cc(C)n3C)c1	BoNT A protease 73 | BoNTA LC inh 1 inactive | BoNTF LC inh 1 inactive | LF protease CP1 inactive
CCSc1nnc(-c2sc3nnc(-c4ccccc4)c(-c4ccccc4)c3c2N)o1	BoNT F protease 51.5, Anthrax LF prot 56.3, BoNT A protease 80.2 | BoNTA LC inh 1 86.1 | BoNTF LC inh 1 inactive | LF protease CP1 40.3
CCc1ccc(CN(C(=O)c2cc3ccccc3oc2=O)C2CCS(=O)(=O)C2)cc1 (centres undefined)	none
CN(N=Nc1cccc([N+](=O)[O-])c1)c1ccccc1	none
Cc1nc2nc(CSc3ccc(Cl)cc3)cc(=O)n2[nH]1	BoNT F protease 79.4 | BoNTA LC inh 1 inactive | BoNTF LC inh 1 inactive | LF protease CP1 inactive
Cc1c(Br)c([N+](=O)[O-])nn1C(C)C(=O)NCc1ccco1 (centres undefined)	none
COc1ccc(Cn2nnnc2C(c2cc3cc(C)ccc3[nH]c2=O)N2CCOCC2)cc1 (centres undefined)	Autofluor counter 22468 | BoNTA LC inh 1 inactive | BoNTF LC inh 1 inactive | LF protease CP1 inactive
CC(=O)Oc1cccc(/C=c2\sc3nc(-c4ccco4)nn3c2=O)c1	none
O=C(C[C@@H]1C[C@H]2c3cc(NC(=O)Nc4ccccc4F)ccc3O[C@H]2[C@H](CO)O1)NCC(F)(F)F	none
CN(Cc1cn(Cc2cccc(Cl)c2)nn1)C1CN(Cc2cn(Cc3cccc(Cl)c3)nn2)S(=O)(=O)C1 (centres undefined)	none (no result: MazEF act)
Cc1[nH]c(=O)[nH]c(=O)c1S(=O)(=O)Nc1ccc(F)c(Cl)c1	Anthrax LF prot 32.7 | BoNTA LC inh 1 inactive | BoNTF LC inh 1 inactive | LF protease CP1 inactive
Cc1cc2cc(CNC(=O)c3ccc4c(c3)OCO4)ccc2n1C	BoNT A protease 65 | BoNTA LC inh 1 inactive | BoNTF LC inh 1 inactive | LF protease CP1 inactive
COc1ccc(CN2C(=O)C(CC(=O)NCc3cccs3)CC(C(=O)N(C)C)=C2C)cc1 (centres undefined)	none
Cc1ccc(S(=O)(=O)c2cc(C)cc(S(=O)(=O)Nc3ccc(C(=O)O)cc3)c2C)cc1	BoNT F protease 39.4 | BoNTA LC inh 1 inactive | BoNTF LC inh 1 inactive | LF protease CP1 inactive
Cc1cc2cc(CNC(=O)COc3ccccc3)ccc2n1C	BoNT A protease 69 | BoNTA LC inh 1 inactive | BoNTF LC inh 1 inactive | LF protease CP1 inactive
COc1ccc(N2C(=O)C3CCCN3C2c2ccccc2)cc1Cl (centres undefined)	BoNT F protease 53.3 | BoNTA LC inh 1 inactive | BoNTF LC inh 1 inactive | LF protease CP1 inactive
CCOC(=O)Cc1csc(NC(=O)CCN2C(=O)c3cccc([N+](=O)[O-])c3C2=O)n1	none
C[C@@H](NC(=O)c1[nH]cnc1C(=O)Nc1nccs1)c1ccccc1	none
CC1(C(=O)NS(=O)(=O)c2ccc(Cl)cc2)CCN1C(=O)C1(c2ccc(Cl)cc2)CCC1 (centres undefined)	none (no result: MazEF act)
CCN(C(=O)COc1nc(C)cc(C)c1C#N)c1ccccc1	Anthrax LF prot 38 | BoNTA LC inh 1 inactive | BoNTF LC inh 1 inactive | LF protease CP1 inactive
O=C(c1ccccc1)N1CCCC(C(=O)N2CCN(c3ccccc3)CC2)C1 (centres undefined)	BoNT F protease inconclusive, Anthrax LF prot 33.8 | BoNTA LC inh 1 inactive | BoNTF LC inh 1 inactive | LF protease CP1 inactive
Cc1cc(C)n(CC(O)COc2cccc(OCC(O)Cn3nc(C)cc3C)c2)n1 (centres undefined)	none
CC1(C(=O)O)CCN1C(=O)COc1ccc(Cl)cc1 (centres undefined)	none (no result: MazEF act)
C#CCN(Cc1ccco1)C(=O)c1ccc(OC2CCN(Cc3ccccn3)CC2)cc1	none
Cc1cccc(-c2cc(NCCc3cccnc3)n3nccc3n2)c1	none (no result: MazEF act)
COc1ccc(CCNC(=O)c2cccc(S(=O)(=O)N3CCc4ccccc4C3)c2)cc1	none
CSc1nc2ccc(NS(=O)(=O)c3ccc(Cl)s3)cc2s1	none
COc1ccc(-c2cc(C(=O)N/N=C/c3cccnc3)c3cc(C)cc(C)c3n2)cc1	none
Cc1nn(-c2nnc(NC3CCCCC3)nn2)c(C)c1Br	BoNT A protease 35 | BoNTA LC inh 1 inactive | BoNTF LC inh 1 inactive | LF protease CP1 inactive
Cc1cc2cc(CNC(=O)NC3CCCCC3)ccc2[nH]1	BoNT A protease 37 | BoNTA LC inh 1 inactive | BoNTF LC inh 1 inactive | LF protease CP1 inactive
Cc1[nH]c2ccc(Br)cc2c(=O)c1CN1CCCCC1	BoNT F protease 52, BoNT A protease inconclusive | BoNTA LC inh 1 inactive | BoNTF LC inh 1 inactive | LF protease CP1 inactive
CCCCc1ccc(C(=O)NC(C(=O)O)C(C)C)cc1 (centres undefined)	BoNT F protease 40.1, BoNT A protease 31.2 | BoNTA LC inh 1 inactive | BoNTF LC inh 1 inactive | LF protease CP1 inactive
CCC1(C)Cc2c(C#N)c(SC)nc(N3CCOCC3)c2CO1 (centres undefined)	BoNT F protease inconclusive, Anthrax LF prot 32 | BoNTA LC inh 1 inactive | BoNTF LC inh 1 inactive | LF protease CP1 inactive
CC(C)(C)OC(=O)NCc1ccc(NC(=O)c2nc[nH]c2C(=O)NCCCNC(=O)c2[nH]cnc2C(=O)Nc2ccc(CNC(=O)OC(C)(C)C)cc2)cc1	none
CSCCC(c1nnnn1C1CCCCC1)N1CCN(C/C=C/c2ccccc2)CC1 (centres undefined)	none (no result: MazEF act)
Cc1cc(C)cc(N2C(=O)NC(=O)/C(=C\c3cccn3-c3ccccc3)C2=O)c1	BoNT F protease 68, Anthrax LF prot 31 | BoNTA LC inh 1 inactive | BoNTF LC inh 1 inactive | LF protease CP1 inactive
Cc1cccc(N2CCN(CC(=O)N(C3CCCC3)C3CCS(=O)(=O)C3)CC2)c1C (centres undefined)	none
O=S(=O)(c1cccc(C(F)(F)F)c1)N1CCC(CO)(CCCc2ccccc2)CC1	Anthrax LF prot 49.0 | BoNTA LC inh 1 inactive | BoNTF LC inh 1 inactive | LF protease CP1 inactive
CCOC(=O)CSc1nc2sc3c(c2c(=O)n1-c1ccc(OC)cc1)CCN(C)C3	BoNT F protease inconclusive, BoNT A protease 42 | BoNTA LC inh 1 inactive | BoNTF LC inh 1 inactive | LF protease CP1 inactive
CC(C)CC(NC(=O)C(NC(=O)OC(C)(C)C)C(C)C)C(=O)NC(CCC(=O)OCc1ccccc1)C(N)=O (centres undefined)	none
COc1cccc(C(=O)NCc2ccc3c(c2)cc(C)n3C)c1	BoNT A protease 75.2 | BoNTA LC inh 1 inactive | BoNTF LC inh 1 inactive | LF protease CP1 inactive
CCCCNC(=O)c1ccc(CS(=O)(=O)c2ccccc2OC)o1	none
O=C(O)C1C2OC(C(Br)C2Br)C1C(=O)O (centres undefined)	none
